Source: PubChem BioAssay
The list is not random: actives were taken first. Their share in the collection is about 31%.
CYP2C19 inhib: human CYP2C19 inhibition; P33261; CYP2C19 Supersomes, luciferin-H EGE luminescence, 30 min; inhibition, % at 5 µM; 21% of 96,000 active; AID 778;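 active means CYP2C19 inhibition above a set limit at 5 µM in the primary screen, cut at about 50% in these data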
Target sequence (P33261 whole entry, looked up): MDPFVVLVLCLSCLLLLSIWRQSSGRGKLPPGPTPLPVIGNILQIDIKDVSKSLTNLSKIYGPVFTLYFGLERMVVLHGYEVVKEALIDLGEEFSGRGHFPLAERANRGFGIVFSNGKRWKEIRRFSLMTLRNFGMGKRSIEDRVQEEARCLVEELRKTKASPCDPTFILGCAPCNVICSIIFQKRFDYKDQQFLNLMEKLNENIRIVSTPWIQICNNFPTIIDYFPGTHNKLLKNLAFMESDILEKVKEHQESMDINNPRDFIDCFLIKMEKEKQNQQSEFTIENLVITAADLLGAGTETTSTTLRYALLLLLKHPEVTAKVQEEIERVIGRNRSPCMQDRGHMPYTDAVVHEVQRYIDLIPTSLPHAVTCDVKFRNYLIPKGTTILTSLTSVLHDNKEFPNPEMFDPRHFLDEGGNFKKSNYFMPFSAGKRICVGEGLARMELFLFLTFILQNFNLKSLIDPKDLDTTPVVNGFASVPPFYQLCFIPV
PLAP activator: activates human placental alkaline phosphatase; P05187; 1.2% of 96,000 active; purified PLAP enzyme, luminescent substrate read-out; active compounds read high; AID 696; activation fold at 20 µM; in the data active means activation fold above about 2
CYP2C9 inh: inhibitors of human CYP2C9 | AID 777 | inhibition, % at 5 µM | 20% of 96,000 active | P11712 | CYP2C9 Supersomes, luciferin-H conversion, luminescence;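 active means blocking of liver enzyme CYP2C9 beyond about 50% at 5 µM, limit read from the data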
CYP2C9 act: activators of human CYP2C9; recombinant CYP2C9, luciferin-H conversion, luminescence; active compounds read high; factor 1 = untreated enzyme, 0 = blocked; activation factor at 5 µM; 1.4% of 96,000 active; AID 1024;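 active means activation factor of 2 or more for CYP2C9 at a 5 µM dose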
CYP2C19 act: cytochrome P450 2C19 (human) activation; P33261; recombinant CYP2C19, luciferin-H EGE luminescence; active compounds read high; 0 = fully inhibited enzyme, 1 = untreated enzyme; activation factor at 5 µM; 96,000 tested, under 10 active;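 active means activation factor of at least 2 at 5 µM in the primary screen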
Large screens that a line does not name were inactive.

CCCCN(Cc1ccccc1)S(=O)(=O)c1ccc2[nH]c(=O)oc2c1	CYP2C19 inhib 75.6
CCOC(=O)c1cc(CN2CCOCC2)oc1-c1ccccc1	none
CCCCN(C)C(=O)c1cc2cc3ccc(OC)cc3nc2s1	CYP2C19 inhib 56, CYP2C9 inh 53
O=C(COc1ccccc1Cl)Nc1nc(-c2cccs2)cs1	CYP2C9 inh 82.0
Cc1ccc(S(=O)(=O)NC2=NCN(Cc3ccccc3)CN2)cc1	none
Cc1cccc2[nH]c(-c3ccc(NC(=O)c4ccco4)cc3)nc12	none
O=[N+]([O-])c1ccc(/C=N/Nc2nc(-c3ccccc3)c3cc(Br)ccc3n2)o1	none
COc1ccc(NS(=O)(=O)c2ccc(NS(=O)(=O)c3ccc(C)cc3)cc2)nn1	CYP2C9 inh 66
Cc1ccc(NCc2nnc(SCCN3CCCCC3)n2CC2CCCO2)c(C)c1 (centres undefined)	none
CN(C)S(=O)(=O)c1cccc(C(=O)Nc2cc(Cl)cc(Cl)c2)c1	CYP2C9 inh 98
O=C(CS(=O)CC(=O)N(CC(=O)NC1CCCC1)C1CCCC1)Nc1ccc(F)cc1 (centres undefined)	none
O=C(N=Nc1c(O)[nH]c2ccc(Br)cc12)c1ccccc1-n1cccc1	CYP2C9 inh 64
CCCc1cc(-c2[nH]ncc2-c2ccc3c(c2)OCCCO3)c(O)cc1OC	CYP2C19 inhib 86, CYP2C9 inh 100 (no result: PLAP activator)
Cc1ccc(S(=O)(=O)N(C)CC(O)Cn2c3ccccc3c3ccccc32)cc1 (centres undefined)	CYP2C9 inh 88
CCCCCCC1C(C#N)=C(N)OC2=C1C(=O)CCC2 (centres undefined)	CYP2C19 inhib 73, CYP2C9 inh 75
O=C(NCCc1csc(-c2ccc(C(F)(F)F)cc2)n1)c1cccs1	CYP2C9 inh 75
C(=N\Nc1ncnc2sc3c(c12)CCC3)/c1cccs1	none
CC1(C)N(OCc2ccccc2)C(=O)C(=O)N(OCc2ccccc2)C1(C)C	none
CCc1nc(SCc2cccnc2)c(C#N)cc1C	CYP2C19 inhib 57
COc1cc2cc(CN(CCO)S(=O)(=O)c3ccccc3Cl)c(=O)[nH]c2cc1OC	CYP2C9 inh 55
Cn1c(C(=O)N2CCCc3ccccc32)cc2sccc21	CYP2C19 inhib 71
NC(=O)SCC(=O)Nc1ccc(Cl)c(Cl)c1	CYP2C9 inh 74
C=CCn1c(=O)c2ccccc2n2c(SCC(=O)c3ccccc3)nnc12	CYP2C19 inhib 82, CYP2C9 inh 71
Cc1nnc(NC(=O)CSc2nnc(Cc3cccn3C)n2C)s1	none
CC(C)OP(=O)(c1ccc(N(C)C)cc1)C(O)c1ccccc1 (centres undefined)	none
O=CN1CCN(C(=O)c2ccccc2F)CC1	none
COc1ccc(NC(=O)c2cc(C(C)C)on2)c(OC)c1	CYP2C9 act 2.8
O=C(COC(=O)c1cccnc1Cl)c1cccc(Cl)c1	CYP2C19 inhib 56
O=C(CSc1nnc(Cn2c(=O)sc3ccccc32)n1-c1ccccc1)Nc1nccs1	CYP2C9 inh 68
CC(=C/c1ccccc1)/C=N/n1cnnc1	CYP2C19 inhib 94
Cc1ccc(SCc2noc(C(=O)NCC3CCCO3)c2C(=O)O)cc1C (centres undefined)	none
COc1ccc(C2NC(=S)N(c3ccccc3)C(C)=C2C(=O)Nc2ccccc2)cc1 (centres undefined)	none
Cc1cc(C)n(-c2nnc3n2N=C(c2c[nH]c4ccccc24)CS3)n1	none
Cc1noc(C)c1C(=O)OCC(=O)Nc1cc(Cl)ccc1Oc1ccccc1	CYP2C9 inh 63.2
O=C(c1ccc(-c2ccccc2)cc1)N1CCCC1	none
N=c1sccn1CC(=O)Nc1cc(Cl)ccc1Oc1ccccc1	none
COc1ccc(Nc2nnc(C)c(=O)[nH]2)cc1	none
Cc1cc(C)cc(SCc2noc(C(=O)NC(C)C)c2C(=O)O)c1	CYP2C9 inh 70
CCCCNC(=O)CC(C(=O)N1CCc2ccccc21)n1ccnc1 (centres undefined)	CYP2C19 inhib 74
C/C(=N\OC(=O)c1cccc(C(F)(F)F)c1)c1sc(-c2ccccc2)nc1C	none
Clc1ccc(Cn2cccc2C2=NCCO2)cc1	CYP2C19 inhib 66.9
COc1ccc(CCNC(=O)C2CCN(S(=O)(=O)c3cc(OC)ccc3OC)CC2)cc1	none
O=C(O)c1ccc(Cl)c(S(=O)(=O)N2CCCCCC2)c1	none
COC(=O)c1ccc(N2CCCCC2)c(NS(=O)(=O)c2ccc(C)cc2)c1	CYP2C9 inh 87
CCOC(=O)c1ccc(NC(=S)Nc2ccccn2)cc1	none
O=c1[nH]c2cc3c(cc2cc1CN(CCO)S(=O)(=O)c1ccccc1Cl)OCCO3	CYP2C9 inh 77
CC(=O)c1c(C)[nH]c(C(=O)CSc2nnc(-c3ccco3)n2Cc2ccccc2)c1C	CYP2C19 inhib 73.4, CYP2C9 inh 69.7
CCN(CC)S(=O)(=O)c1csc(C(=O)NCc2ccccc2)c1	none
Cc1ccc(-c2csc3ncnc(OCC(=O)NC(=O)NCc4ccco4)c23)cc1	CYP2C19 inhib 50
CC1=C(CC(=O)c2ccccc2)C(=O)c2ccccc2C1=O	CYP2C19 inhib 62.7, CYP2C9 inh 67.5
O=C(Cc1ccccc1)N/N=C/c1ccccc1OCc1ccc(Cl)cc1	CYP2C9 inh 61.5
N#CC1=C(N)Oc2cc(O)ccc2C1c1cccs1 (centres undefined)	CYP2C19 inhib 76, CYP2C9 inh 74
CCC(=O)n1nc(-c2ccc(Cl)cc2)nc1NCc1ccccc1	CYP2C9 inh 50
CNC(=O)COC(=O)c1cccnc1SC	none
Cc1cc(S(=O)(=O)N2CC(=O)N(CCc3ccccc3)C(=O)C2)ccc1F	none
COC(=O)Nc1nnc(-c2ccccc2Cl)s1	none
Cc1ccc(C(=O)Cn2nnc3ccccc32)cc1	none
Cc1c(C(=O)N2CCc3ccccc32)oc2c1C(=O)CC(C)(C)C2	none
CCC(C)NC(=O)CO/N=C/c1ccc(C(=O)OC)cc1 (centres undefined)	CYP2C9 inh 69
Cc1ccc(C)c(N(CC(=O)NC2CCCC2)C(=O)c2cc3cc4cc(C)ccc4nc3s2)c1	none
CCOC(=O)c1ccccc1NC(=O)CN1C(=O)c2ccccc2S1(=O)=O	none
Nc1c2c(nc3ccc(Br)cc13)N(c1ccccc1)CC2	CYP2C19 inhib 89, CYP2C9 inh 87
CN(C)CCNc1nc(-c2ccccc2)c2c(c1C#N)CC(C)(C)OC2	none
Cc1ccc(NC(=O)NCCCN2CCCC2=O)cc1	none
Cc1ccc(/C=N/n2cnc3sc(-c4ccccc4)cc3c2=O)o1	none
CCOC(=O)CC1=C(C(=O)OCC)C(c2ccc(C)o2)C(C#N)=C(N)O1 (centres undefined)	CYP2C19 inhib 94.3
O=C(Nc1cccc(C(=O)N2CCN(Cc3ccccc3)CC2)c1)c1ccccc1	CYP2C19 inhib 83
CCC(=O)NC(=S)Nc1cccc(C(C)=O)c1	none
O=S(=O)(c1ccc(C2CCCCC2)cc1)N1CCN(c2ncccn2)CC1	none
CC(C)C(=O)N1CCN(c2ccccc2NC(=O)c2cccc(Cl)c2)CC1	none
COc1cc(CNC2CCCC2)cc(Cl)c1OCc1ccc(F)cc1	CYP2C19 inhib 95
